# Data published in PubChem BioAssay (Tox21).
# Results filed as inconclusive are left out. A call without a number means that no potency is given here. Active and inactive are the calls of the source. Unless noted, calls follow the shape of the full dose curve.
# Tested on: not listed separately
# Test: qHTS assay to identify small molecule agonists of the estrogen receptor beta (ER-beta) signaling pathway - cell viability counter screen (AID 1259380; active = well fitted cell-killing curve with a large enough effect in the repeat runs; also: nearly all actives have a fitted effect of over 30% in size)
# Conditions: ER-beta-bla HEK293T viability, CellTiter-Glo luminescence, 16 h; series mostly up to 92.4 µM
# Procedure, shortened: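 In this qHTS counter screen, HEK293T cells carrying an ER-beta/UAS beta-lactamase reporter, grown in 2% charcoal-stripped FBS, received compound for 16 hr; ATP-based CellTiter-Glo luminescence was then read after 30 min at room temperature.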
row,Structure (SMILES),Potency
1,CCC(C)O (centres undefined),inactive
2,Cc1ccc(C(C)OC(=O)C2(C)CCC(C(=O)O)C2(C)C)cc1 (centres undefined),inactive
3,CCOC(=O)C(F)(F)F,inactive

# Biological target: Androgen receptor (Homo sapiens) (UniProt P10275)
# Sequence (P10275 whole entry, looked up): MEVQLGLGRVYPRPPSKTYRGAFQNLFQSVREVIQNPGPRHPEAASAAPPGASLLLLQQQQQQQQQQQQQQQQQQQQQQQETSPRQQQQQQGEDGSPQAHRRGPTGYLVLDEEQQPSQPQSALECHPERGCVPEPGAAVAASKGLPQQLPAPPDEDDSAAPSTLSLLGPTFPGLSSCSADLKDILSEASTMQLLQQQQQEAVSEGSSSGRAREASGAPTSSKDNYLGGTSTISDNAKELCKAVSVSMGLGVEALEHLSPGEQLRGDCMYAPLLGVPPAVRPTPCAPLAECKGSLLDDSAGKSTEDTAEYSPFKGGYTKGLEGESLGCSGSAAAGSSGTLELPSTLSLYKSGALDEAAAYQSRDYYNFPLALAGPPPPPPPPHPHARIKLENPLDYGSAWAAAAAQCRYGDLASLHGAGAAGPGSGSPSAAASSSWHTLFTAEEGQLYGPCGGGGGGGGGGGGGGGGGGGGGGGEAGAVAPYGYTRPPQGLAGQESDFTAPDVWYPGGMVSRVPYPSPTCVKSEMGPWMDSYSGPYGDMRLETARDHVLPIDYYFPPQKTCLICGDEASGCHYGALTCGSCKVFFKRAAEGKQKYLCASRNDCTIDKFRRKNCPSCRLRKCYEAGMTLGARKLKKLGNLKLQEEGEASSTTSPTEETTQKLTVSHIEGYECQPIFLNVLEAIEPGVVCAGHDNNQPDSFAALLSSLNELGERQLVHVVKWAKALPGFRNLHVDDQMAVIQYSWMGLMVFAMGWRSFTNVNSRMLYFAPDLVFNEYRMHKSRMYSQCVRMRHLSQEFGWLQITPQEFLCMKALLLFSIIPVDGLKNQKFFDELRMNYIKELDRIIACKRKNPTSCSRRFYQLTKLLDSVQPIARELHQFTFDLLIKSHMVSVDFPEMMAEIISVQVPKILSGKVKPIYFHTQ
# Test: qHTS assay to identify small molecule agonists of the androgen receptor (AR) signaling pathway in the presence of an antagonist (AID 1259381); also: nearly all actives have a fitted effect of over 15% in size
# Conditions: MDA-kb2 MMTV-luciferase, AR agonist + nilutamide, 16 h; series mostly up to 42.5 µM
# Procedure, shortened: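 AR antagonist background: nilutamide 3.0uM final. Cell line: MDA-kb2, MMTV-driven luciferase, responsive to both AR and GR. Exposure 16hr, 37C, no CO2; ONE-Glo luminescence.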
row,Structure (SMILES),Potency
1,CNCCCN1c2ccccc2CCc2ccccc21,inactive
2,COc1ccc(S(=O)(=O)N2C(=O)[C@@](c3ccccc3OC)(N3C[C@H](O)C[C@H]3C(=O)N(C)C)c3cc(Cl)ccc32)c(OC)c1,inactive
3,O=C(O)C1(C(=O)Nc2ccc(Cl)cc2Cl)CC1,inactive
4,C=C1C(=C/C=C2\CCC[C@]3(C)[C@@H]([C@H](C)/C=C/[C@@H](O)C4CC4)CC[C@@H]23)C[C@@H](O)C[C@@H]1O,inactive
5,Cc1cccc(C)c1OCC(=O)N[C@@H](Cc1ccccc1)[C@@H](O)C[C@H](Cc1ccccc1)NC(=O)[C@H](C(C)C)N1CCCNC1=O,inactive
6,O=C(c1ccc(F)cc1)C1CCN(CCn2c(=S)[nH]c3ccccc3c2=O)CC1,inactive
